Assay results taken from publication PMC8222333, “AsCas12a ultra nuclease facilitates the rapid generation of therapeutic cell medicines”.
Residue numbers refer to the chain shown, from its start.

B1: TGTG (dsDNA)
DNA 1: GCTATCTAGTGCTCAGTACGCACTGTGTGAGGAAACTTCTGGCAGGACCAGGTCATGAGATCGGAAGAGCACACGTCTGAACTCCAGTCA
DNA 2: TGACTGGAGTTCAGACGTGTGCTCTTCCGATCTCATGACCTGGTCCTGCCAGAAGTTTCCTCACACAGTGCGTACTGAGCACTAGATAGC
RNA: AAUUUCUACUCUUGUAGAUAGGAAACUUCUGGCAGGACC
B2: TTAT (dsDNA)
DNA 1: B1 DNA 1 with G27T, T28A, G29T
DNA 2: B1 DNA 2 with C62A, A63T, C64A
RNA: B1 RNA
B3: TTCG (dsDNA)
DNA 1: B1 DNA 1 with G27T, T28C
DNA 2: B1 DNA 2 with A63G, C64A
RNA: B1 RNA
B4: TGTT (dsDNA)
DNA 1: B1 DNA 1 with G29T
DNA 2: B1 DNA 2 with C62A
RNA: B1 RNA
B5: AGGG (dsDNA)
DNA 1: B1 DNA 1 with T26A, T28G
DNA 2: B1 DNA 2 with A63C, A65T
RNA: B1 RNA
B6: ACCT (dsDNA)
DNA 1: B1 DNA 1 with T26A, G27C, T28C, G29T
DNA 2: B1 DNA 2 with C62A, A63G, C64G, A65T
RNA: B1 RNA
B7: ACCA (dsDNA)
DNA 1: B1 DNA 1 with T26A, G27C, T28C, G29A
DNA 2: B1 DNA 2 with C62T, A63G, C64G, A65T
RNA: B1 RNA
B8: ATAT (dsDNA)
DNA 1: B1 DNA 1 with T26A, G27T, T28A, G29T
DNA 2: B1 DNA 2 with C62A, A63T, C64A, A65T
RNA: B1 RNA
B9: AATG (dsDNA)
DNA 1: B1 DNA 1 with T26A, G27A
DNA 2: B1 DNA 2 with C64T, A65T
RNA: B1 RNA
B10: AAAT (dsDNA)
DNA 1: B1 DNA 1 with T26A, G27A, T28A, G29T
DNA 2: B1 DNA 2 with C62A, A63T, C64T, A65T
RNA: B1 RNA
B11: TTGG (dsDNA)
DNA 1: B1 DNA 1 with G27T, T28G
DNA 2: B1 DNA 2 with A63C, C64A
RNA: B1 RNA
B12: ACAT (dsDNA)
DNA 1: B1 DNA 1 with T26A, G27C, T28A, G29T
DNA 2: B1 DNA 2 with C62A, A63T, C64G, A65T
RNA: B1 RNA
B13: ATAG (dsDNA)
DNA 1: B1 DNA 1 with T26A, G27T, T28A
DNA 2: B1 DNA 2 with A63T, C64A, A65T
RNA: B1 RNA
B14: TTGT (dsDNA)
DNA 1: B1 DNA 1 with G27T, T28G, G29T
DNA 2: B1 DNA 2 with C62A, A63C, C64A
RNA: B1 RNA
B15: TTAG (dsDNA)
DNA 1: B1 DNA 1 with G27T, T28A
DNA 2: B1 DNA 2 with A63T, C64A
RNA: B1 RNA

The binders below were run against dAsCas12a Ultra (Acidaminococcus sp., UniProt U2UMQ6 1-1307, M537R;F870L;D908A;E993A;D1235A) (assay: Spec-seq (native PAGE EMSA with sequencing of bound and unbound); 25 mM Tris-HCl pH 7.4, 150 mM KCl, 5 mM MgCl2, 10% glycerol, 1 mM DTT, 40 ng/uL salmon sperm DNA; 400 nM Cas12a, 480 nM crRNA, 50 nM library, 37 C 1 h; native PAGE at room temperature; high values mean tight binding). Conditions: protein: recombinant.

| Binder | binding signal [lnKA] |
| --- | --- |
| B1 | -7.7 |
| B2 | -8.23 |
| B3 | -6.85 |
| B4 | -7.9 |
| B11 | -7.84 |
| B14 | -7.79 |
| B15 | -8.15 |

Each binder was assayed against dAsCas12a E174R (Acidaminococcus sp., UniProt U2UMQ6 1-1307, E174R;D908A;E993A;D1235A) in the same assay as above. Conditions: protein: recombinant.

| Binder | binding signal [lnKA] |
| --- | --- |
| B1 | -8.19 |
| B2 | -8.07 |
| B3 | -7.11 |
| B4 | -8.41 |
| B5 | -8.84 |
| B6 | -8.9 |
| B7 | -8.92 |
| B8 | -8.59 |
| B9 | -8.3 |
| B10 | -8.92 |
| B11 | -8.2 |
| B12 | -8.97 |
| B13 | -8.88 |
| B14 | -7.77 |
| B15 | -8.42 |

What follows are binders tested against dAsCas12a S542R (Acidaminococcus sp., UniProt U2UMQ6 1-1307, S542R;D908A;E993A;D1235A) in the same assay as above. Conditions: protein: recombinant.

| Binder | binding signal [lnKA] |
| --- | --- |
| B1 | -7.46 |
| B2 | -7.55 |
| B3 | -3.01 |
| B4 | -7.82 |
| B5 | -8.44 |
| B6 | -7.8 |
| B7 | -6.94 |
| B8 | -8.38 |
| B9 | -8.21 |
| B10 | -8.45 |
| B11 | -7.64 |
| B12 | -8.62 |
| B13 | -8.31 |
| B14 | -7.47 |
| B15 | -7.46 |

The binders below were run against dAsCas12a K548R (Acidaminococcus sp., UniProt U2UMQ6 1-1307, K548R;D908A;E993A;D1235A) in the same assay as above. Conditions: protein: recombinant.

| Binder | binding signal [lnKA] |
| --- | --- |
| B1 | -8.2 |
| B3 | -8.63 |

These binders were tested against d-enCas12a (Acidaminococcus sp., UniProt U2UMQ6 1-1307, E174R;S542R;K548R;D908A;E993A;D1235A) in the same assay as above. Conditions: protein: recombinant.

| Binder | binding signal [lnKA] |
| --- | --- |
| B1 | -2.08 |
| B2 | -4.53 |
| B3 | -1.14 |
| B4 | -3.23 |
| B5 | -5.86 |
| B6 | -5.41 |
| B7 | -4.21 |
| B8 | -5.63 |
| B9 | -3.79 |
| B10 | -5.69 |
| B11 | -5.22 |
| B12 | -5.81 |
| B13 | -5.6 |
| B14 | -4.47 |
| B15 | -4.03 |

What follows are binders tested against d-enCas12a-Ultra (Acidaminococcus sp., UniProt U2UMQ6 1-1307, E174R;S542R;K548R;M537R;F870L;D908A;E993A;D1235A) in the same assay as above. Conditions: protein: recombinant.

| Binder | binding signal [lnKA] |
| --- | --- |
| B1 | -0.568 |
| B2 | -2.12 |
| B3 | -0.323 |
| B4 | -0.889 |
| B5 | -3.51 |
| B6 | -2.23 |
| B7 | -0.992 |
| B8 | -3.33 |
| B9 | -1.81 |
| B10 | -3.07 |
| B11 | -2.4 |
| B12 | -3.49 |
| B13 | -3.31 |
| B14 | -1.69 |
| B15 | -1.65 |
